# Values without a mark were called inactive. Inconclusive results are not listed. The list shows a part of the results. Entries that show only a call come without a potency. Calls of active or inactive are those of the source. Unless noted, calls come from the whole dose curve; as a rule, active = well fitted curve in the direction sought with a large enough effect; inconclusive = small, poorly fitted or top-dose-only effect, or another doubt; inactive = no such curve, though single readings can be large; an effect the other way counts as inactive or inconclusive.
# How the values were obtained:
# [1] = target: Mitogen-activated protein kinase 10 (Mus musculus) (UniProt Q61831); test: JNK3 AlphaScreen Assay (AID 530; active = well fitted curve in either direction with a large enough effect, not every such curve was filed as active;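 note: kinase came from lysate of stimulated human HepG2 cells; signal reports phosphorylation of biotinylated GST-cJun 1-79 at Ser73 with 10 µM ATP; series mostly up to about 57 µM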)
# In short: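 Phosphorylation of biotinylated GST-cJun(1-79) at Ser73 is measured by AlphaScreen proximity luminescence. Enzyme is JNK3 in HepG2 lysates activated with interleukin-1beta and tumor necrosis factor alpha; ATP is 10 uM final.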
# [2] = target: 3',5'-cyclic-AMP phosphodiesterase 4B (Homo sapiens) (UniProt Q07343); test: qHTS Assay for Inhibitors of PDE-IV (AID 607; active = well fitted activation curve with a large enough effect in the main read-out, with a control signal flat, not every such curve was filed as active)
# In short: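 The readout is membrane depolarisation from a cAMP-sensing CNG channel, detected with a potential dye at ex 535/em 590. Cells were HEK293-derived (endogenous PDE-IV) at 1000 cells/well, titrated up to 22.9 uM final.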
# [3] = target: Cytochrome P450 3A4 (Homo sapiens) (UniProt P08684); test: qHTS Assay for Activators of Cytochrome P450 3A4 (AID 885); note: nearly all actives have a fitted effect of over 65% in size
# In short: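 Activators are scored by enhanced luminescence from CYP3A4 conversion of luciferin-PPXE (25uM, equal to KM) to luciferin, after 60 min at RT with an NADPH-regenerating system.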
# [4] = target: Cytochrome P450 3A4 (Homo sapiens) (UniProt P08684); test: qHTS Assay for Inhibitors and Substrates of Cytochrome P450 3A4 (AID 884); note: nearly all actives have a fitted effect of over 50% in size; note: potency is the fitted concentration of half-maximal effect
# In short: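 Luminescent readout of luciferin produced by CYP3A4 (20 nM) dealkylation of Luciferin-PPXE, 25 uM (its KM). NADPH-driven reaction ran 60 min at RT after 10 min compound preincubation; data scaled to 57 uM ketoconazole as 100% inhibition.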
# [5] = target: DNA dC->dU-editing enzyme APOBEC-3G (Homo sapiens) (UniProt Q9HC16); test: qHTS for inhibitors of Vif-A3G interactions: Validation (AID 588379)
# In short: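 Yellow fluorescence (Ex 488, Em 500-530) of Vif-coexpressing HeLa A3G-eYFP cells, scanned by Acumen cytometer, reports blocked A3G degradation. Cells plated at 700/well overnight at 37 deg C before compound addition, then a further overnight compound incubation at 37 deg C.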
# [6] = target: Lethal(3)malignant brain tumor-like protein 1 (Homo sapiens) (UniProt Q9Y468); test: qHTS Assay for the Inhibitors of L3MBTL1: Hit Validation (AID 540279); details: L3MBTL1 methyl-lysine binding inhibition, biochemical qHTS; note: potency is the fitted concentration of half-maximal effect; nearly all actives have a fitted effect of over 70% in size
# In short: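 AlphaScreen competition format: 50 nM L3MBTL1 preincubated 30 min at room temperature with 75 nM biotinylated H3(1-15)K9me1 peptide, then compounds added for 30 min, then streptavidin donor and nickel chelate acceptor beads (10 ug/mL final) for 30 min dark.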
# [7] = target: DNA polymerase kappa (Homo sapiens) (UniProt Q9UBT6); test: qHTS for Inhibitors of Polymerase Kappa: Confirmatory Assay for Cherry-picked Compounds (AID 720501); details: purified Pol-kappa, fluorescent strand-displacement substrate; note: potency is the fitted concentration of half-maximal effect
# In short: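 Human Pol-kappa, dispensed at 10 nM, was preincubated with compounds for 15 min at room temperature. Reactions were started with primer/template substrate (50 nM final) carrying a TAMRA reporter strand and BHQ-2-quenched template, and fluorescence (ex 525/em 598 nm) was read at 0 and 10 min.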
# [8] = target: DNA polymerase eta (Homo sapiens) (UniProt Q9Y253); test: qHTS for Inhibitors of Polymerase Eta: Confirmatory Assay for Cherry-picked Compounds (AID 720502); details: Pol eta primer extension, TAMRA/BHQ fluorescence, 10 min; note: potency is the fitted concentration of half-maximal effect
# In short: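 The reaction starts with 50 nM final labeled DNA substrate added to Pol eta (10 nM) that had sat with compound for 15 min. TAMRA emission at 598 nm is read at 0 and 10 min.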
# [9] = target: Cytochrome P450 2C9 (Homo sapiens) (UniProt P11712); test: qHTS Assay for Inhibitors and Substrates of Cytochrome P450 2C9 (AID 883); note: nearly all actives have a fitted effect of over 60% in size
# In short: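 A luminogenic readout tracked human CYP2C9 (10nM) converting deoxyluciferin (100uM, at KM) in 25mM KPO4 during 60 min at 37C with regenerated NADPH. Values normalized to 57uM sulphaphenazole as complete inhibition.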
# [10] = target: Cytochrome P450 2D6 (Homo sapiens) (UniProt P10635); test: qHTS Assay for Inhibitors and Substrates of Cytochrome P450 2D6 (AID 891);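 note: luciferin methyl ether substrate demethylated by CYP2D6 with NADPH regeneration; nearly all actives have a fitted effect of over 60% in size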
# In short: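 Luminescent read-out of luciferin formed by 5 nM human CYP2D6 demethylating 30 uM Luciferin-ME EGE (Km level) over 60 min at room temperature after NADPH regeneration addition. Data normalized to full inhibition by 1.43 uM quinidine.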
# [11] = target: Cytochrome P450 2C19 (Homo sapiens) (UniProt P33261); test: qHTS Assay for Inhibitors and Substrates of Cytochrome P450 2C19 (AID 899); note: nearly all actives have a fitted effect of over 60% in size
# In short: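 NADPH-dependent conversion of Luciferin-H EGE (10uM, at KM) by 5nM enzyme in 50mM KPO4, 60 min at 37C following 10 min compound preincubation. Stopped with luciferin detection buffer; luminescence read after 20 min.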
# [12] = target: Bile acid receptor (Homo sapiens) (UniProt Q96RI1); test: qHTS assay for small molecule agonists of farnesoid X receptor signaling (AID 588527; calls by dose curve; note: series mostly up to about 77 µM); details: HEK293T FXR-UAS-bla, beta-lactamase ratio, 16 h; activation: stronger effect = higher value
# In short: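 Read-out: beta-lactamase reporter fluorescence with CCF4 substrate in GeneBLAzer FXR-UAS-bla HEK293T cells, after 16 h compound exposure at 37 C. Response scaled between DMSO basal (0%) and chenodeoxycholic acid at 100 uM (100%).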
# [13] = target: Peroxisome proliferator-activated receptor delta (Homo sapiens) (UniProt Q03181); test: qHTS assay for small molecule agonists of peroxisome proliferator-activated receptor delta signaling (AID 588534; calls by dose curve)
# In short: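 Agonist-mode qHTS; reporter cells, 5 hrs 37 C pre-incubation; compound titration, 18 hrs 37 C; CCF4 dye, 2 hrs RT; fluorescence read. EC50/efficacy via Hill fit.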
# Sequence of DNA dC->dU-editing enzyme APOBEC-3G (Homo sapiens) (Q9HC16 whole entry, looked up): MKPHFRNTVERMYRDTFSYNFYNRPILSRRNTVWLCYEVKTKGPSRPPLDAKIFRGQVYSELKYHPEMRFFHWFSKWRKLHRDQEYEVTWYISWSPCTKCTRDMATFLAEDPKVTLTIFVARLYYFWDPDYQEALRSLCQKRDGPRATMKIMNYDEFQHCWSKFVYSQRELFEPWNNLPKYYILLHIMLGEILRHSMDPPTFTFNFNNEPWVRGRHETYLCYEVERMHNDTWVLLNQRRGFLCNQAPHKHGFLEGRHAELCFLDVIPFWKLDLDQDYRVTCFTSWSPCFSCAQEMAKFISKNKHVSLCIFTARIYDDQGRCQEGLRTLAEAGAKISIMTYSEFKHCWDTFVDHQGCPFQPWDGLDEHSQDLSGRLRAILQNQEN
# Sequence of 3',5'-cyclic-AMP phosphodiesterase 4B (Homo sapiens) (Q07343 whole entry, looked up): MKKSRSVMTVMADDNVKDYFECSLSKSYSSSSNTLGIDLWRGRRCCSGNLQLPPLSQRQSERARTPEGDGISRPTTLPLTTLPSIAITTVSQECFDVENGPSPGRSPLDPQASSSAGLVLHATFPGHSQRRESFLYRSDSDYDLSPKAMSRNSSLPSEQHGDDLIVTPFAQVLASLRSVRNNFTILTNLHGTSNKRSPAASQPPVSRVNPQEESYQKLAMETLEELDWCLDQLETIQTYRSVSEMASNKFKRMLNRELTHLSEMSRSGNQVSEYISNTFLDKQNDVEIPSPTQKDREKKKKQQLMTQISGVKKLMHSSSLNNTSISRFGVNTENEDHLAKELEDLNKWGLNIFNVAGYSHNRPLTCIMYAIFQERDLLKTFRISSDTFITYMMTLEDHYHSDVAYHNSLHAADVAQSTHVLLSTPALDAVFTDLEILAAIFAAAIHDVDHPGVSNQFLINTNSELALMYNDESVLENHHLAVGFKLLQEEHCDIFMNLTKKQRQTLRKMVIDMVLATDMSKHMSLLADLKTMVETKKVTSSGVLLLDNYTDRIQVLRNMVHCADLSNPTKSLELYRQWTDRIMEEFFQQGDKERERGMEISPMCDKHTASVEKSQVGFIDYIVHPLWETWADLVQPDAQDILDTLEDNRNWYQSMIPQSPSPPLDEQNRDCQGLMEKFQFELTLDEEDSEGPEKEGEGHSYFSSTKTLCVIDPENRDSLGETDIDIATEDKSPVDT
# Sequence of Cytochrome P450 3A4 (Homo sapiens) (P08684 whole entry, looked up): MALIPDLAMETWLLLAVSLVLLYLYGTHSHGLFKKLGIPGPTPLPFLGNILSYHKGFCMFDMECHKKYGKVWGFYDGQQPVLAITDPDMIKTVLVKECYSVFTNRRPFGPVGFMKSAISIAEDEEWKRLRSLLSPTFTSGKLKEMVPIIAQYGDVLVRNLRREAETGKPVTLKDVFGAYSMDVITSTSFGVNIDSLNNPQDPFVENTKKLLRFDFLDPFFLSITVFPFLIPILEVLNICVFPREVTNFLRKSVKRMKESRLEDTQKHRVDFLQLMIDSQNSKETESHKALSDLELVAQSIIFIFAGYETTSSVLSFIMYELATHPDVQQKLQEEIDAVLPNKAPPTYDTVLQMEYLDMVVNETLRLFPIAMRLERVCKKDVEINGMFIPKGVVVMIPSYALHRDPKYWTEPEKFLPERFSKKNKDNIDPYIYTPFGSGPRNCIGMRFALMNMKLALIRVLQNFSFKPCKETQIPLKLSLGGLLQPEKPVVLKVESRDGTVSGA
# Sequence of DNA polymerase eta (Homo sapiens) (Q9Y253 whole entry, looked up): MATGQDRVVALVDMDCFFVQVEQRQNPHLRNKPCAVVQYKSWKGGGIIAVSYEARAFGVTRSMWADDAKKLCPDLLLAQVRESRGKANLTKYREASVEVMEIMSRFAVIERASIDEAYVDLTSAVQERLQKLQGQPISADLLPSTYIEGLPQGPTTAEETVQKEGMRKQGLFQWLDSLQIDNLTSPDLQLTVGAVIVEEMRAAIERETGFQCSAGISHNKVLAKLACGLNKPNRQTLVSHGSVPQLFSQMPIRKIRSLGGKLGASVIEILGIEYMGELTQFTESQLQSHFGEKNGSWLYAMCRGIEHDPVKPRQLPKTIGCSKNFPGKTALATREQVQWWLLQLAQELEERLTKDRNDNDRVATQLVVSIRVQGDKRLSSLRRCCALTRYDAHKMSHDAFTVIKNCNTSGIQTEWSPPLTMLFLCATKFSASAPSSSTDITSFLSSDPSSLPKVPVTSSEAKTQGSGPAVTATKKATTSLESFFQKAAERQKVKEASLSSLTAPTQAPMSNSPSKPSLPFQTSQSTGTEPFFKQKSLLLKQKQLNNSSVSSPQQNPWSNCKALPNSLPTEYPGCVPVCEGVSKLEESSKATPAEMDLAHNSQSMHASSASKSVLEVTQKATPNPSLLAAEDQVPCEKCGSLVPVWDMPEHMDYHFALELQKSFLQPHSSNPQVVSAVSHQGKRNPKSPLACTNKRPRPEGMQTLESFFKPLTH
# Sequence of Peroxisome proliferator-activated receptor delta (Homo sapiens) (Q03181 whole entry, looked up): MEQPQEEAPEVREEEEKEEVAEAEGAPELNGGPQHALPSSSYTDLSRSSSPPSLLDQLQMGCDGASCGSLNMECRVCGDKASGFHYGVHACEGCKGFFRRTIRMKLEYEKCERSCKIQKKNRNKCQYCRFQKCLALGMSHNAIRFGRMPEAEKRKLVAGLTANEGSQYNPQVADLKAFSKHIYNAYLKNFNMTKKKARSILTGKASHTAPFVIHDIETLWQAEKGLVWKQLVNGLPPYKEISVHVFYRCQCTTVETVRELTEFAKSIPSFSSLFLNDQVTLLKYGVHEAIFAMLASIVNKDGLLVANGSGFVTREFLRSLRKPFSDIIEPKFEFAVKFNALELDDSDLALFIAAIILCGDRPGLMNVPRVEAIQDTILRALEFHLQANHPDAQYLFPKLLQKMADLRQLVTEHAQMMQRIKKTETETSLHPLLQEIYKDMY
# Sequence of Cytochrome P450 2D6 (Homo sapiens) (P10635 whole entry, looked up): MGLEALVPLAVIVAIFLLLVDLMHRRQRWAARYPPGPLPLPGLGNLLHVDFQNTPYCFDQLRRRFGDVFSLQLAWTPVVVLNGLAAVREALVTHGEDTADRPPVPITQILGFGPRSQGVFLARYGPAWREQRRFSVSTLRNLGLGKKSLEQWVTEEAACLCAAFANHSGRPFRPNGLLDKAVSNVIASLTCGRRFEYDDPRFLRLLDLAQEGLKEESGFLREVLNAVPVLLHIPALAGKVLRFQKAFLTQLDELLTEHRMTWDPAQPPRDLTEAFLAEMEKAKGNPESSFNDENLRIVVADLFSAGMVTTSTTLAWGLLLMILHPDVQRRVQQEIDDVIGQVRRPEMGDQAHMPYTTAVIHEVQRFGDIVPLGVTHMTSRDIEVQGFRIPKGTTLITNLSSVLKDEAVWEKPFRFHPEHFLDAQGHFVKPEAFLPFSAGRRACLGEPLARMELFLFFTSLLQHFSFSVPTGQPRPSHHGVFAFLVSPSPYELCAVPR
# Sequence of Bile acid receptor (Homo sapiens) (Q96RI1 whole entry, looked up): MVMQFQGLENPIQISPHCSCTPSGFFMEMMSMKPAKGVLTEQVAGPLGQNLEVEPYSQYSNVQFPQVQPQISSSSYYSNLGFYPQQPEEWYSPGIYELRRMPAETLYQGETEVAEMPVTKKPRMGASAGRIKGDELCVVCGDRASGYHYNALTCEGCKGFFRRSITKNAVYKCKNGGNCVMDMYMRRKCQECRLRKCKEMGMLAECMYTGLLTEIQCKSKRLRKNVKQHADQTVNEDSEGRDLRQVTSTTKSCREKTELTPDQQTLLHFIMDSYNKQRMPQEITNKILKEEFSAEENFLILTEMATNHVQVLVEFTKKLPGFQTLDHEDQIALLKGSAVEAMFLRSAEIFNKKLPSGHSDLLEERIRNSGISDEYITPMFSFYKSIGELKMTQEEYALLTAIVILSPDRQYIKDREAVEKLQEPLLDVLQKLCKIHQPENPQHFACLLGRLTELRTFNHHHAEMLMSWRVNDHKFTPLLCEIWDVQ
# Sequence of Cytochrome P450 2C19 (Homo sapiens) (P33261 whole entry, looked up): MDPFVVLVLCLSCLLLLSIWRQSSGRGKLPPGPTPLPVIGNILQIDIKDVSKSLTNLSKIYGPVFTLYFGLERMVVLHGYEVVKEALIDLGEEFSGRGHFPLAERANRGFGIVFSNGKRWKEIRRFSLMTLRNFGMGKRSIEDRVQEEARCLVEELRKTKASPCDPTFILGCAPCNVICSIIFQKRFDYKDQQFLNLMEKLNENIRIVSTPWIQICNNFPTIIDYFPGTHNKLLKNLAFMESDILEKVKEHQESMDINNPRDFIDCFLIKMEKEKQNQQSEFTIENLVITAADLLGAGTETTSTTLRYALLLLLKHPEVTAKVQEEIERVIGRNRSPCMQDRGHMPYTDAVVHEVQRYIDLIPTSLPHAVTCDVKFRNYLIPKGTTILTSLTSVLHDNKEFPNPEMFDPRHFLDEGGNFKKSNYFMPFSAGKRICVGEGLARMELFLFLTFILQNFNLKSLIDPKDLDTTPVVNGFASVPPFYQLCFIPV
# Sequence of Cytochrome P450 2C9 (Homo sapiens) (P11712 whole entry, looked up): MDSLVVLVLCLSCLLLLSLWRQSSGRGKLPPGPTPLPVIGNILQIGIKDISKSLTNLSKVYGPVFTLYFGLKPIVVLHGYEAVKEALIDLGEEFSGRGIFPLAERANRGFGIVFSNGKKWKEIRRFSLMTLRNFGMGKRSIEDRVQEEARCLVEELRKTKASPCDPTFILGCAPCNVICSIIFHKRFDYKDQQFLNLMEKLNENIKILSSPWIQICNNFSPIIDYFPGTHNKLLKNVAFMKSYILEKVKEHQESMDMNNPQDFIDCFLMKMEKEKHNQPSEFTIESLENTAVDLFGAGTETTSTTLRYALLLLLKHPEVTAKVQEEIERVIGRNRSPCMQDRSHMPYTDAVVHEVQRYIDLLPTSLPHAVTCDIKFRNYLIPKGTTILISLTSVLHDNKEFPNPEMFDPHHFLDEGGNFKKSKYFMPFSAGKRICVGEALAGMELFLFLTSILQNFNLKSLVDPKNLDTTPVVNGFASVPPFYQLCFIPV
compound,measurement,setting,value
O=C1C[C@@H]2OCC=C3CN4CC[C@]56c7ccccc7N1[C@H]5[C@@H]2[C@H]3C[C@@H]46,outcome,[1],inactive
same,outcome,[2],inactive
O=P(N[C@@H](c1ccccc1)[C@@H]1C[C@H]1CO)(c1ccccc1)c1ccccc1,outcome,[1],inactive
same,Potency,[3],inactive
COC(=O)[C@@]1(Cc2ccccc2)[C@H]2c3cc(C(=O)N(C)C)[nH]c3C[C@H]2CN1C(=O)c1ccccc1,outcome,[1],inactive
same,outcome,[2],inactive
CC1=CC(=O)C2=C(C)C[C@H](O)[C@H]3[C@H](C)C(=O)O[C@@H]3C12 (stereo partly specified),Potency,[4],inactive
same,outcome,[5],inactive
CCCC/C(C)=C/[C@@H](NP(=O)(c1ccccc1)c1ccccc1)c1ccccc1,outcome,[1],inactive
same,Potency,[4],2.51 µM (active)
same,Potency,[3],inactive
C[C@@]1([C@@H](NP(=O)(c2ccccc2)c2ccccc2)c2ccccc2)C[C@H]1CCO,outcome,[1],inactive
same,Potency,[4],7.94 µM (active)
same,Potency,[3],inactive
O=CN1CC2CC(C1)c1cccc(=O)n1C2 (stereo unspecified),Potency,[4],inactive
same,outcome,[5],inactive
CNC(=O)[C@H]1C[C@@H]1[C@H](NP(=O)(c1ccccc1)c1ccccc1)c1ccccc1,outcome,[1],inactive
same,outcome,[2],inactive
Cc1cc(/C=C2/C(=O)NC(=O)N(Cc3ccco3)C2=O)c(C)n1-c1ccc(C(=O)O)cc1,Potency,[6],9.47 µM (active)
same,Potency,[7],18.9 µM (active)
same,Potency,[8],60.1 µM (active)
CCN1C[C@@]2(COC)[C@H](O)C[C@H](OC)[C@@]34[C@@H]5C[C@@]6(O)[C@H](OC(=O)c7ccccc7)[C@H]5[C@@](OC(C)=O)([C@H]([C@@H](OC)[C@H]23)[C@H]14)[C@H](O)[C@@H]6OC,outcome,[1],inactive
same,Potency,[9],inactive
same,Potency,[10],inactive
same,Potency,[11],inactive
C=C(C)c1ccccc1,outcome,[1],inactive
same,Potency,[4],inactive
same,activation,[12],-3.16%
same,outcome,[13],inactive
COc1ccc(CC2NCC(O)C2OC(C)=O)cc1 (stereo unspecified),Potency,[4],inactive
same,outcome,[5],inactive
c1cc2c(cc1[C@H]1OC[C@@H]3[C@H]1CO[C@H]3c1ccc3c(c1)OCO3)OCO2,Potency,[4],0.794 µM (active)
same,Potency,[3],inactive
same,outcome,[5],inactive
CCCc1cc2c(n1Cc1ccco1)C(C)C1CN(C(=O)c3ccccc3)C(C)(C(=O)OC)C21 (stereo unspecified),outcome,[1],inactive
same,outcome,[2],inactive

# Reference: PubChem BioAssay (NCATS)
